High-throughput results from PubChem BioAssay.
GDH-TPI counter-1 = inhibits GDH-TPI coupling enzymes, artifact for Mtb FBA screen | GDH-TPI coupled enzyme counterscreen, NADH absorbance | inhibition, % at 4.8 µM | 360,000 compounds, 1.2% hits; in the data active = inhibition above about 30%;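 note: 0% = DMSO wells and 100% = wells lacking the enzyme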
Mtb hypoxia inh = inhibitors of hypoxia-regulated fluorescent reporter in Mycobacterium tuberculosis. 300,000 compounds, 0.1% hits. fluorescence inhibition, % (concentration not given with the values). AID 1159583. M. tuberculosis hypoxia-regulated fluorescent reporter, fluorescence; in the data active = fluorescence inhibition mostly above about 23%, no sharp cut-off; inactive = mostly below about 17%
Mtb FBA inh = Mtb fructose-bisphosphate aldolase inhibition; P9WQA3; inhibition, % at 1 µM; purified M. tuberculosis FBA, fluorescence read-out; 360,000 compounds, 2.3% hits; in the data active = inhibition above about 27%;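 note: 0% = vehicle and 100% = reference inhibitor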
FadD28 binding = blocks FadD28 binding to the bisubstrate probe; fluorescence polarization; inhibition, % at 12.5 µM; 360,000 compounds, 0.22% hits; AID 588549; in the data active = inhibition above about 8.5%, passing the limit was not always enough; inconclusive = no clear call, values can overlap the other calls
BioA inh-1 = blocks M. tuberculosis BioA enzyme activity; purified M. tuberculosis BioA enzyme, plate reader; inhibition, % at 9.99 µM; 360,000 compounds, 0.096% hits; in the data active = inhibition above about 40%; inconclusive = no clear call, values can overlap the other calls
Mtb FBA confirm = Mtb FBA inhibition, confirmed; 5,600 compounds, 78% hits; purified M. tuberculosis FBA, fluorescence read-out; inhibition, % at 1 µM; AID 651616; shares compounds with Mtb FBA inh; in the data active = inhibition above about 27%;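 note: 0% = vehicle wells and 100% = reference inhibitor wells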
GDH-TPI counter-2 = GDH-TPI inhibition counter-screen for FBA inhibitors | inhibition, % at 1 µM | 5,600 compounds, 81% hits | shares compounds with Mtb FBA inh | GDH-TPI coupled enzyme counterscreen, fluorescence; in the data active = inhibition above about 10%
BioA inh-2 = inhibitors of Mycobacterium tuberculosis BioA enzyme | shares compounds with BioA inh-1 | purified BioA enzyme, plate reader, dose response | AID 651679 | 310 tested, under 10 active | max activity, %;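 note: top concentration of the dilution series was 10 µM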
Target sequence (P9WQ81 whole entry, looked up): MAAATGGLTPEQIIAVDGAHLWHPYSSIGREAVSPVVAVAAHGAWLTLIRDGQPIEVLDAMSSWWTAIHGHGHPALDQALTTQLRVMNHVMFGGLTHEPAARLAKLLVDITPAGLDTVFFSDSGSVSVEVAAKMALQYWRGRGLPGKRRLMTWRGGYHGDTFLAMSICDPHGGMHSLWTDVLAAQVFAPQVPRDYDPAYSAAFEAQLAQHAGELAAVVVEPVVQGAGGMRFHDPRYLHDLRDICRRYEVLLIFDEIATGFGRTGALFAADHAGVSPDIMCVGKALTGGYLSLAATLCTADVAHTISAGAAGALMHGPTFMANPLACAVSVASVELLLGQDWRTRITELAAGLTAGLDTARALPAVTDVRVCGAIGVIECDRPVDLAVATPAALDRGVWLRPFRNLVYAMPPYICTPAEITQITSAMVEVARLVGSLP
HepG2 tox 2 = cytotoxicity in HepG2 cells; shares compounds with BioA inh-1; max activity, %; 310 tested, under 10 active; plate reader
NIH3T3 tox 5 = NIH3T3 viability loss; shares compounds with BioA inh-1; NIH3T3 cytotoxicity, plate reader; activity change, negative = cytotoxicity, % at 26 µM; 310 tested, under 10 active; AID 651900
Numbers without * were called inactive; i = inactive; ? = inconclusive; . = no result shown; + = active, no number; [ ] = remark or other dose. Shown are actives, neighbours in structure and some others; about 2.9% of the full set was active somewhere. Unless noted, the rule behind the calls is not given here.

SMILES	GDH-TPI counter-1	Mtb hypoxia inh	Mtb FBA inh	FadD28 binding	BioA inh-1	BioA inh-2	HepG2 tox 2	NIH3T3 tox 5	others
CCc1nn(CC(=O)N2CCN(Cc3ccc4c(c3)OCO4)CC2)c(=O)c2cc3occc3n12	9	-8	2	0	57*	22	10	-8
Cc1noc(C)c1NC(=O)N(C)C[C@@H]1Oc2c(NS(=O)(=O)c3cn(C)cn3)cccc2C(=O)N([C@@H](C)CO)C[C@H]1C	.	.	.	.	1	.	.	.
CCNC(=O)[C@@H]1[C@@H](CO)[C@@H]2Cn3c(ccc(-c4cccnc4)c3=O)[C@@H]2N1Cc1ccc2c(c1)OCO2	.	.	.	.	64*	3	i	6[23.5 µM]
O=C(COc1ccc(Br)cc1Cl)NC1CCN(Cc2ccccc2)CC1	3	2	-1	-2	-1	.	.	.
O=[N+]([O-])c1ccc2c(c1)S(=O)c1ccccc1-2 (stereo not given)	26	9	27*	-2	0	.	.	.	Mtb FBA confirm=147*;GDH-TPI counter-2=110*
COc1ccc(Cc2c(-c3ccc(OC)c(OC)c3)nc3ccc(C)cn23)c(C)c1	.	.	31*	-8	79*	4	-3	-1	Mtb FBA confirm=54*;GDH-TPI counter-2=43*
COc1cc(/C=N/NC(=O)CNC(=O)c2ccncc2)ccc1O	13	.	-1	-1	0	.	.	.
N#Cc1nc(Cc2cccc3ccccc23)oc1NCCCn1ccnc1	-13	5	4	0	4	.	.	.
Cc1cccc(C2c3[nH]c4ccccc4c3CCN2C(=O)CN2CCOC2=O)n1 (stereo not given)	1	9	0	0	52*	-3	-11	3
COCC#Cc1cnc2c(c1)C(=O)N([C@H](C)CO)C[C@H](C)[C@@H](CN(C)S(C)(=O)=O)O2	.	.	.	.	-3	.	.	.
C=CCn1c(SCc2c(C(=O)OC)sc(N)c2C(=O)OC)nnc1-c1ccc(Br)cc1	22	.	4	-1	59*	9	7	1
CCCc1nc2ccc(N)cc2c(=O)n1Cc1ccccc1Cl	1	11	28*	-2	0	.	.	.	Mtb FBA confirm=105*;GDH-TPI counter-2=83*
CO[C@H]1CN(C)C(=O)c2ccc(NC(=O)NC(C)C)cc2OC[C@H](C)N(C(=O)CN(C)C)C[C@H]1C	.	.	.	.	-2	.	.	.
COCCCNc1ccn2nc(-c3ccccc3)cc2n1	7	.	21	-1	-1	.	.	.
CCOc1ccc(-n2c(C)cc(C=NNc3nc(C)cc(=O)[nH]3)c2C)cc1	.	10	.	.	.	.	.	.
C[C@@H]1CN([C@@H](C)CO)C(=O)c2c(c3ccccc3n2C)-c2ccccc2CO[C@@H]1CN(C)C(=O)c1ccc(F)cc1	.	.	.	.	2	.	.	.
CCNc1nc(NC(C)C)nc(Nn2cnnc2)n1	0	14	-1	-2	-2	.	.	.
CCOC(=O)c1cc(-c2ccccc2)nc2nc(N3CCCCC3)sc12	-10	.	18	-1	.	.	.	.
CCOC(=O)CNC(=O)c1sc2ncnc(N3CCc4ccccc4C3)c2c1C	30	-11	13	-1	63*	-3	19	4
O=C(O)CCS(=O)(=O)c1nc(-c2cccs2)cc(C(F)(F)F)n1	31*	12	38*	-2	57*	-7	-9	-2	Mtb FBA confirm=196*;GDH-TPI counter-2=128*
COc1cccc(NC(=O)N[C@H]2CC[C@H](CC(=O)N3CCN(C)CC3)O[C@H]2CO)c1	.	.	.	.	4	.	.	.
COc1cc(C=NN(CCO)C2=NS(=O)(=O)c3ccccc32)cc(OC)c1OC	.	-6	.	.	.	.	.	.
C[C@H](CO)N1C[C@H](C)[C@@H](CN(C)Cc2ccc3c(c2)OCO3)Oc2ccc(NC(=O)Cn3cnnn3)cc2CC1=O	.	.	.	.	48*	10	i	-9[23.5 µM]
N#C[C@H]1[C@@H](c2ccc(C3=CCCC3)cc2)[C@@H](CO)N1C(=O)C1CCOCC1	.	.	.	.	-2	.	.	.
COc1cc(C)c(C=CC(C)=CC=CC(C)=CC(=O)O)c(C)c1C	.	2	.	.	.	.	.	.
SMILES	GDH-TPI counter-1	Mtb hypoxia inh	Mtb FBA inh	FadD28 binding	BioA inh-1	BioA inh-2	HepG2 tox 2	NIH3T3 tox 5	others
CCNC(=S)N/N=C1\C(=O)c2cccc3cccc1c23	21	.	-2	-1	-1	.	.	.
C[C@@H]1CCCCO[C@H](CN(C)C(=O)C2CCCCC2)[C@@H](C)CN([C@H](C)CO)C(=O)c2cc(NS(C)(=O)=O)ccc2O1	.	.	.	.	-1	.	.	.
COc1ccc(CN(C)C[C@H]2Oc3ccc(NS(C)(=O)=O)cc3CC(=O)N([C@H](C)CO)C[C@@H]2C)cc1	.	.	.	.	0	.	.	.
COCCCNc1ccn2nc(-c3cccc(Cl)c3)cc2n1	0	.	35*	-1	-2	.	.	.	Mtb FBA confirm=9;GDH-TPI counter-2=-2
CC(Oc1ccc2ccc(=O)oc2c1)C(=O)N1CCOCC1 (stereo not given)	0	9	42*	-3	66*	-10	10	-9	Mtb FBA confirm=155*;GDH-TPI counter-2=122*
C[C@@H]1CCCCO[C@H](CN(C)C(=O)Nc2ccc3c(c2)OCO3)[C@@H](C)CN([C@H](C)CO)C(=O)c2cc(NS(C)(=O)=O)ccc2O1	.	.	.	.	5	.	.	.
Cc1nc2nc(SCC(=O)N3CCC4(CC3)OCCO4)nn2c(C)c1Cc1ccccc1	-9	7	3	-4	74*	-9	25	8
Clc1ccc(CSc2nnc(-c3cccnc3)o2)cc1	4	.	-1	-2	65*	-9	-12	-3
CCOc1ccc(OCCCC(=O)N(C)CC(=O)Nc2ccccc2Br)cc1	-1	20	-2	-3	-1	.	.	.
CCCOc1ccc(C=NNc2cc(N3CCOCC3)ncn2)c(O)c1	.	15	.	.	.	.	.	.
Cc1ccc(S(=O)(=O)N(C)C)cc1NC(=O)CSc1nncs1	2	-2	-1	0	51*	-6	-8	-1
NC(=O)C1CCN(C(=O)c2ccc3ncsc3c2)CC1	4	.	-2	-3	0	.	.	.
Cc1ccc2nc(-c3ccc(NC(=O)CSc4nccc(=O)[nH]4)cc3)sc2c1	24	.	53*	-2	.	.	.	.	Mtb FBA confirm=+;GDH-TPI counter-2=+
N#CCCn1cc(C(=O)Nc2ccc(C(=O)O)cc2)c(-c2ccc([N+](=O)[O-])cc2)n1	14	4	1	-4	.	.	.	.
CCc1nc2ccc(Br)cc2c(=O)n1-c1ccccc1C(F)(F)F	2	.	-3	-8	60*	-7	?	1
